Assay outcomes: PubChem, Broad Institute
This is one part of a sample in which hits are shown more often than they occur.
IDE exosite inh = displaces the probe from the exo-site of human IDE. purified IDE, FL-6b probe fluorescence polarization; hits give low values. z-score at 20 µM. 17,000 tested, 6.3% active. AID 1259349;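 active = z-score of -3 or lower, meaning strong loss of probe binding signal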;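 also: His-tagged human IDE residues 42-1019 made in E. coli with 30 nM FL-6b probe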
Numbers stand for hits; . = inactive; ! = not confirmed by another sample.

SMILES | IDE exosite inh
O=C(C[C@H]1CC[C@H](NC(=O)c2cccnc2)[C@H](CO)O1)NCc1ccc(Cl)c(Cl)c1 | .
CS(=O)(=O)N1CCCCN2[C@H](CO)[C@@H](c3ccc(C#Cc4ccccn4)cc3)[C@@H]2C1 | .
Cc1ccccc1-c1ccc([C@@H]2[C@@H](CO)N3C(=O)CN(C(=O)c4cccnc4)C[C@@H]23)cc1 | -13.3
COc1cccc(NC(=O)N2CC(=O)N3[C@H](CO)[C@@H](c4ccc(Br)cc4)[C@H]3C2)c1 | .
CCS(=O)(=O)N1CC(=O)N2[C@H](CO)[C@@H](c3ccc(-c4ccccc4C)cc3)[C@@H]2C1 | -15.8
CN1C(=O)c2cc(NC(=O)Nc3ccccc3F)ccc2OC[C@H]2O[C@@H](CC(=O)NCCc3ccncc3)CC[C@@H]21 | .
CC[C@H]1C/C=C\C[C@@H](c2ccc(OC)cc2OC)NC(=O)[C@H](C)CC(=O)N1 | .
COc1ccc(S(=O)(=O)Nc2ccc3c(c2)C(=O)N([C@H](C)CO)C[C@H](C)[C@H](CN(C)C(=O)Nc2c(C)noc2C)OCCCC[C@@H](C)O3)cc1 | .
CCC(=O)N1CC2(CN(C(C)=O)C2)c2c([nH]c3cc(OC)ccc23)[C@@H]1CO | .
CN(C[C@H]1[C@@H](c2ccccc2)[C@H](CO)N1Cc1ccccn1)S(C)(=O)=O | .
N#C[C@H]1[C@H](c2ccc(-c3cccc(F)c3)cc2)[C@@H](CO)N1C(=O)c1cccnc1 | .
CS(=O)(=O)Nc1ccc2c(c1)[C@@H]1C[C@H](CC(=O)NCc3cc(F)ccc3F)O[C@H](CO)[C@@H]1O2 | .
OC[C@H]1[C@@H](c2ccccc2)[C@@H](CNCC2CCC2)N1CC1CC1 | .
O=C(CN1CCOCC1)N1CC(=O)N2[C@@H](CO)[C@H](c3ccc(-c4ccccc4)cc3)[C@@H]2C1 | .
O=S(=O)(c1ccccc1)N1CCCCN2[C@@H](CO)[C@@H](c3ccc(C#Cc4ccccc4)cc3)[C@@H]2C1 | -5.85
CC(C)C#Cc1ccc([C@H]2[C@@H](C#N)N(C(=O)c3ccccn3)[C@@H]2CO)cc1 | .
COc1ccccc1-c1ccc([C@H]2[C@@H](C#N)N(C(=O)C3CCC3)[C@H]2CO)cc1 | -5.02
O=C1CNC[C@H]2[C@H](c3ccc(C4=CCCC4)cc3)[C@@H](CO)N12 | .
CCC(=O)N1[C@H](CO)[C@H](c2ccc(-c3ccccc3OC)cc2)[C@H]1CNC(C)=O | -8.2
C/C=C/c1ccc([C@H]2[C@H]3CN(C(=O)c4cnccn4)CC(=O)N3[C@H]2CO)cc1 | .
Cc1ccccc1S(=O)(=O)N1[C@H](C#N)[C@H](c2ccc(-c3ccccc3)cc2)[C@@H]1CO | .
C[C@H]1CCc2cnnn2COCCNC1=O | .
CCCNC(=O)N(Cc1cccnc1)C[C@H]1N[C@H](CO)[C@@H]1c1ccccc1 | .
COc1ccc2c3c([nH]c2c1)[C@H](CO)N(C(=O)Nc1ccc(F)cc1)CC31CN(Cc2cc(-c3ccccc3)on2)C1 | .
CCS(=O)(=O)N1CCC2(CC1)CN[C@@H](CO)c1c2c2ccc(OC)cc2n1C | .
SMILES | IDE exosite inh
CC(=O)N1[C@H](CNC(=O)CN(C)C)[C@H](c2ccc(C3=CCCCC3)cc2)[C@@H]1CO | .
CCCC#Cc1ccc([C@H]2[C@H](CO)N3C(=O)CN(C(=O)Nc4ccccc4)C[C@@H]23)cc1 | .
COc1ccc([C@H]2C/C=C\C[C@@H](c3cccc(Cl)c3)NC(=O)[C@H](c3ccccc3)CC(=O)N2)c(OC)c1 | .
Cc1cccc(-c2ccc([C@H]3[C@H](CO)N4CCCCN(C(=O)c5cccnc5)C[C@@H]34)cc2)c1 | .
COCC(=O)N1CC(=O)N2[C@H](C1)[C@H](c1ccc(C#CC3CC3)cc1)[C@@H]2CO | .
O=C(NC1CCCC1)N1CC(=O)N2[C@H](CO)[C@H](c3ccc(/C=C/c4ccccc4)cc3)[C@@H]2C1 | .
O=C(C1CC1)N1CC(=O)N2[C@H](C1)[C@H](c1ccc(C#CCc3ccccc3)cc1)[C@@H]2CO | -4.6
CS(=O)(=O)N1CC(=O)N2[C@@H](CO)[C@H](c3ccc(C#CCc4ccccc4)cc3)[C@@H]2C1 | .
CCCC(=O)Nc1ccc2c(c1)C(=O)N(C)[C@H]1CC[C@H](CC(=O)N3CCCCC3)O[C@@H]1CO2 | .
COc1cccc(NC(=O)N2C[C@H](O)COC[C@H]3O[C@@H](CC(=O)N(C)C)CC[C@@H]32)c1 | .
COc1cccc(CN2C[C@@H]3N[C@H](C2)C3c2ccc(-c3ccccc3C)cc2)c1 (some centres not stated) | -3.97!
O=C(NC[C@@H]1[C@H](c2ccccc2)[C@H](CO)N1CC1CC1)c1cccnc1 | .
CC(=O)N1[C@H](CO)[C@@H]2c3ccccc3N(C(=O)c3ccc(F)cc3)C[C@@H]21 | .
O=C(Nc1ccccc1)N1CCCCN2[C@@H](CO)[C@H](c3ccc(C#Cc4cccnc4)cc3)[C@@H]2C1 | -5.33
CCCNC(=O)N1CC(=O)N2[C@@H](CO)[C@@H](c3ccc(C#Cc4ccccc4)cc3)[C@@H]2C1 | .
O=C(Cc1ccccn1)N[C@H]1CC[C@H](CCNS(=O)(=O)c2cccc(F)c2)O[C@H]1CO | .
Cc1ccccc1-c1ccc([C@@H]2[C@H](CO)N3CCCCN(CC4CC4)C[C@@H]23)cc1 | -9.61
COCC(=O)N1CC(=O)N2[C@@H](CO)[C@H](c3ccc(-c4ccccc4)cc3)[C@@H]2C1 | .
CCc1csc(N2[C@H](C#N)[C@H](c3ccccc3C3=CCCC3)[C@H]2CO)n1 | .
COC(=O)C[C@H]1CC[C@H](N)[C@@H](CO)O1 | .
O=C(Nc1cccc(F)c1)N1CC(=O)N2[C@@H](CO)[C@H](c3ccc(-c4ccccc4F)cc3)[C@@H]2C1 | .
CCC(=O)N1CC(=O)N2[C@H](C1)[C@@H](c1ccc(C#Cc3cccc(F)c3)cc1)[C@@H]2CO | .
Cc1ccccc1-c1ccc([C@@H]2[C@@H](CO)N3C(=O)CN(S(C)(=O)=O)C[C@H]23)cc1 | .
O=C(c1cnccn1)N1CC(=O)N2[C@H](C1)[C@@H](c1ccc(-c3cccc(F)c3)cc1)[C@@H]2CO | -3.97
O=C(C1CCC1)N1CC(=O)N2[C@H](C1)[C@H](c1ccc(-c3cccnc3)cc1)[C@@H]2CO | .
SMILES | IDE exosite inh
O=C(Nc1cccc(F)c1)N1CCCCN2[C@@H](CO)[C@H](c3ccc(C#Cc4ccccc4)cc3)[C@@H]2C1 | -3.53
O=C(N[C@H]1CC[C@@H](CCNS(=O)(=O)c2ccc(F)cc2)O[C@@H]1CO)C1CCC1 | .
N#C[C@H]1[C@@H](c2ccc(C#Cc3ccccc3F)cc2)[C@@H](CO)N1C(=O)C1CCCCC1 | .
O=C(c1cnccn1)N1CC(=O)N2[C@H](CO)[C@@H](c3ccc(-c4cccc(F)c4)cc3)[C@@H]2C1 | -3.68
O=C(C1CCC1)N1CC(=O)N2[C@H](C1)[C@@H](c1ccc(-c3cccnc3)cc1)[C@@H]2CO | .
COCC(=O)N1CC(=O)N2[C@H](CO)[C@@H](c3ccc(Br)cc3)[C@@H]2C1 | .
Cc1ccc(-c2ccc([C@H]3[C@H]4CN(C(=O)NC(C)C)CC(=O)N4[C@H]3CO)cc2)cc1 | .
N#Cc1cccc(-c2ccc([C@@H]3[C@H](CO)N4CCCCN(C(=O)Nc5cccc(F)c5)C[C@@H]34)cc2)c1 | .
CCS(=O)(=O)N1CCCCN2[C@H](CO)[C@H](c3ccc(C#CC(C)(C)O)cc3)[C@H]2C1 | .
COc1ccc(C#Cc2ccc([C@@H]3[C@H]4CN(S(=O)(=O)c5ccccc5)CCCCN4[C@H]3CO)cc2)cc1 | .
O=C(CC1CC1)N1CC(=O)N2[C@H](CO)[C@H](c3ccc(/C=C/c4ccccc4)cc3)[C@@H]2C1 | .
CN1C(=O)c2cc(NC(=O)C3CCOCC3)ccc2OC[C@H]2O[C@H](CC(=O)NCC3CCCCC3)CC[C@@H]21 | .
O=C(C1CCOCC1)N1CC(=O)N2[C@H](C1)[C@H](c1ccc(C#Cc3cccc(F)c3)cc1)[C@@H]2CO | -8.4
